Source: PubChem BioAssay
SENP7 inh: blocks the human protease SENP7; Q9BQF6; recombinant SENP7, Z-RLRGG-aminoluciferin luminescence, 40 min; inhibition, % at 5 µM; 330,000 compounds, 1.5% hits; AID 434973;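 active = inhibition above about 50% at the single test dose, limit read from the data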;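 also: plate controls were DMSO with enzyme for no effect and no enzyme buffer wells for full effect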
EBI2 block: blocks human EBI2 receptor beta-arrestin signaling. P32249. EBI2 beta-arrestin recruitment, luminescence, 7a,25-OHC stimulated. inhibition, % at 5 µM. 360,000 compounds, 0.81% hits. AID 651636; in the data active = inhibition above about 38%;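 also: enzyme fragment complementation signal reports receptor beta-arrestin coupling in cells; 0% = agonist plus DMSO wells and 100% = wells without agonist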
AHR act: activators of human aryl hydrocarbon receptor; P35869; AHR-responsive luciferase reporter cells, luminescence; activation, % at 5 µM; 320,000 compounds, 2.5% hits; AID 2796; in the data active = activation above about 47%;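 also: 0% = vehicle wells and 100% = reference agonist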
Target sequence (P35869 whole entry, looked up): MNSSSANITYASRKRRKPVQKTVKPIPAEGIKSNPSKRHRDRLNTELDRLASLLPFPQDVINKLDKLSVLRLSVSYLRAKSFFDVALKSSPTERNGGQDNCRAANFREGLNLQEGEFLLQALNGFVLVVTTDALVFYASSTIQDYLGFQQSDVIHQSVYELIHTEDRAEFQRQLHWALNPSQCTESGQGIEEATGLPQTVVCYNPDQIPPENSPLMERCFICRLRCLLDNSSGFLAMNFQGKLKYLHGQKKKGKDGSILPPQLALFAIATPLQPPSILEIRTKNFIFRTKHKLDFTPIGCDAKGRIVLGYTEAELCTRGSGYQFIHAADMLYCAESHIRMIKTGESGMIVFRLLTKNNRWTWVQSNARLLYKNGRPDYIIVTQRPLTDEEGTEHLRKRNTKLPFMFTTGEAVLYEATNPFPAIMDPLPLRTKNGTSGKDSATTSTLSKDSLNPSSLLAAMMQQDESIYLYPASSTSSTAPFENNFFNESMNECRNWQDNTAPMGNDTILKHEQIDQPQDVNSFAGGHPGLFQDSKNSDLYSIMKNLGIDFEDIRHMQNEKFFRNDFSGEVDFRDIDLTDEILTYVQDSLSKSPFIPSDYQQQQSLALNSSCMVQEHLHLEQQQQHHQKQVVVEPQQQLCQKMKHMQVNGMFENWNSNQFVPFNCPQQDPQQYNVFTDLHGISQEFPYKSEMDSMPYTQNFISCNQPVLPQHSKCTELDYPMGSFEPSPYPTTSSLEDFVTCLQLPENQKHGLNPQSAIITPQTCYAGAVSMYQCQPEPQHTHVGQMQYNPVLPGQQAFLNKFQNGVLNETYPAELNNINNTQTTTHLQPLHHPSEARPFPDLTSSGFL
SENP8 block-1: blocks the human protease SENP8; inhibition, % at 10 µM; 330,000 compounds, 1.2% hits; AID 2540; purified SENP8, Z-RLRGG-aminoluciferin cleavage, luminescence; Q96LD8; in the data active = inhibition above about 50%
SENP8 block-2: SENP8 (human) protease inhibition | Q96LD8 | recombinant SENP8, Nedd8 substrate fluorescence | inhibition, % at 20 µM | 360,000 compounds, 0.64% hits | AID 602440; in the data active = inhibition mostly above about 40%, no sharp cut-off; inactive = mostly below about 27%
SENP6 block: inhibitors of human SENP6 protease. inhibition, % at 10 µM. AID 2599. Recombinant SENP6 catalytic domain, aminoluciferin luminescence. 330,000 compounds, 1.8% hits;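 active = inhibition above about 50% at the single tested dose, limit read from the data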;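 also: plate controls were DMSO wells with enzyme for no effect and DMSO wells lacking enzyme for full effect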
* marks the source's active call; other numbers are inactive results; i = inactive; . = no result shown. This is a sample that favours compounds with a hit; in the whole collection about 5% have one here.

SMILES | SENP7 inh | EBI2 block | AHR act | SENP8 block-1 | SENP8 block-2 | SENP6 block
O=C(CCS(=O)(=O)c1ccccc1)Nc1cccc(-c2nc3ccccc3s2)c1 | 20.5 | 17.4 | 68.5* | 0.2 | -35.3 | 37.3
COc1ccc2nc(N=Nc3ccc(O)c4ccccc34)sc2c1 | 12.3 | 27.6 | 73.0* | 10.5 | -269.2 | 3.3
Fc1cccc2sc(Nc3nc4cc5c(cc4s3)OCCO5)nc12 | 0.8 | 13.6 | 60.3* | 33.7 | -398.9 | 47.9
COc1cccc(N/C(N)=N/c2nc(C(F)(F)F)cc(C(F)(F)F)n2)c1 | -11.0 | 3.6 | 18.2 | -3.1 | 14.7 | -12.6
NC1=C(Cl)C(=O)c2ccccc2C1=O | . | -26.8 | . | . | 82.9* | .
CCCC1C(C(=O)OCC)=C(C)NC(C)=C1C(=O)OCC | 3.2 | -7.6 | 56.8* | -3.9 | -302.0 | -4.8
COc1ccc(NC(=O)Nc2nnc(-c3ccccc3F)s2)cc1 | -4.2 | -3.5 | 71.5* | -4.0 | -13.8 | -20.9
Cc1cc(Cl)c2cc3ccccc3cc2n1 | 0.4 | 14.4 | 52.2* | -3.5 | 1.9 | -10.3
Nc1nc(-c2ccccc2)c(N=Nc2cccc3ccccc23)s1 | 3.0 | 11.1 | 70.1* | 2.0 | 31.1 | 15.0
CN(CCn1ccnc1)Cc1cn(-c2ccccc2)nc1-c1ccc2c(c1)OCO2 | -11.3 | -4.2 | 54.5* | -7.5 | 12.9 | -5.2
CCc1ccc2[nH]c(C(=O)Nc3ccc4c(c3)OCO4)cc2c1 | -1.7 | 17.0 | 72.2* | -24.1 | -36.5 | -19.8
O=C(Nc1nnc(-c2ccccn2)o1)c1cccc(Cl)c1 | 12.1 | -4.7 | 10.0 | 9.8 | -1.2 | -17.4
NC(=O)C1CC(=O)N(CCc2ccc(F)cc2)C1 (stereo unspecified) | -15.3 | 1.0 | 4.9 | -8.1 | 0.9 | -34.2
O=C(/C=C/c1cccs1)c1cc(Br)ccc1OC(=O)N1CCOCC1 | -4.7 | 16.4 | 52.9* | -6.5 | 20.8 | -6.8
CCCCOc1ccc(-c2ncc(Cl)cn2)cc1 | 2.6 | 5.0 | -0.9 | -16.3 | 9.0 | 7.5
NNC(=O)c1oc2nc(-c3cccs3)cc(-c3ccco3)c2c1N | 2.6 | 12.8 | 48.5* | 8.8 | -63.7 | 11.0
Cc1ccc2nc(SCn3nnc4ccccc4c3=O)[nH]c2c1 | 10.5 | 1.9 | 74.8* | 2.6 | 8.3 | -1.7
CC(C)Cn1ccc(=O)n(CC(C)C)c1=O | 7.6 | -7.7 | 0.4 | -2.6 | 4.4 | 3.8
O=C(Cn1nc(-c2ccccc2)ccc1=O)NCc1ccc2c(c1)OCO2 | 2.3 | -12.9 | 67.8* | -11.7 | 7.1 | 5.5
COc1ccc(-c2nc(CCl)cs2)cc1 | 8.1 | 3.5 | 1.6 | 26.9 | -34.7 | 21.3
COc1ccc(NC(=O)Nc2ccc(O)c3ccccc23)cc1 | 11.6 | . | 75.2* | 12.9 | . | 34.6
Cc1ccc(OCC(=O)N/N=C/c2ccccc2)c([N+](=O)[O-])c1 | . | 5.7 | . | . | 6.5 | .
CCOc1ccccc1NC(=O)c1cc(=O)[nH]c2ccc(S(=O)(=O)N3CCOCC3)cc12 | -11.7 | -2.2 | 56.7* | -4.1 | -9.3 | 4.7
CC(C)CC(=O)NC(=S)Nc1nc(-c2ccccc2)cs1 | . | 11.5 | 67.4* | . | 14.1 | .
Cc1cc(NC(=O)/C=C/c2cccc(F)c2)n(-c2nc3ccccc3[nH]2)n1 | 3.6 | 13.8 | 74.2* | -4.4 | 19.3 | -11.2
SMILES | SENP7 inh | EBI2 block | AHR act | SENP8 block-1 | SENP8 block-2 | SENP6 block
O=C(NCCC1CCCCN1S(=O)(=O)c1cccs1)C(=O)NCc1ccccc1 (stereo unspecified) | 8.8 | 6.8 | 1.6 | -1.5 | 6.7 | -2.9
CCCSc1nnc(CSc2ncccn2)n1C | -3.7 | -1.7 | -0.5 | -1.4 | 13.3 | -9.0
CCN(CC)S(=O)(=O)c1cccc(NC(=O)C(=O)c2c(-c3ccccc3)cc3ccccn23)c1 | 0.4 | 5.3 | -3.5 | 5.2 | 34.1 | -11.0
CC(=O)c1cccc(Nc2nc(-c3ccccc3)cs2)c1 | 34.6 | 28.2 | 56.2* | -0.9 | 8.7 | -35.7
Cc1ccc(Cc2c(-c3ccc(Cl)cc3)nc3cc(C)ccn23)cc1 | . | 24.1 | . | . | -342.9 | .
Cc1nc2sc(-c3ccccc3)cc2c(=O)n1N | 98.7* | -12.2 | -9.2 | 96.1* | -57.6 | 94.6*
O=C(NCc1ccc2c(c1)OCO2)C1(S(=O)(=O)c2ccccc2)CC1 | -11.0 | -8.1 | 69.7* | -13.8 | 17.9 | -23.7
O=C(c1ccc(Cl)cc1Cl)C1(n2cncn2)Oc2ccccc2C1O (stereo unspecified) | -2.4 | 9.3 | 65.7* | 0.6 | 12.9 | -0.9
O=C(NCc1ccccc1CN1CCCC1)c1cccc(S(=O)(=O)N2CCOCC2)c1 | -8.2 | -2.0 | 1.2 | -9.2 | 1.9 | -12.0
COC(=O)C1=C(C(=O)OC)SC(=C2C(=S)C(C)(C)N(C(=O)C3CC3)c3ccccc32)S1 | 10.4 | 27.9 | -0.5 | -5.3 | 41.7* | 9.7
CCOC(=O)CSc1nc2ccccc2c(=O)n1CCC(=O)NCCc1ccc(OC)c(OC)c1 | 3.8 | -3.3 | 2.8 | 5.8 | 5.5 | -6.8
COc1ccccc1NC(=O)Nc1nc(CC(=O)Nc2ccc(F)cc2)cs1 | -0.1 | 5.4 | 32.5 | 5.4 | 14.9 | 1.8
CC(C)(C)OC(=O)N(CCc1ccccc1)Cc1ccccc1OCc1cccc(NC(=O)/C=C/c2ccccc2)c1 | . | 19.9 | . | . | 9.0 | .
Cc1cccc(CSc2cccc3cccnc23)c1 | 20.4 | 45.0* | 44.6 | 12.5 | -273.8 | -26.5
O=C(Nc1ccc(/C=C/c2nc3ccccc3o2)cc1)c1c(F)cccc1F | -3.1 | 5.5 | 48.7* | 12.8 | -399.8 | 6.5
CCOC(=O)C1(Cc2ccc(OC)cc2)CCN(C(=O)c2cc(C)nn2C)CC1 | -6.8 | -0.8 | 1.5 | -9.7 | 6.4 | -3.9
c1ccc(Cc2nc(-c3ccccn3)no2)cc1 | -31.8 | -9.1 | 1.0 | -10.4 | 5.6 | -23.9
CCCN=C(Nc1ccc(Cl)cc1)c1cccnc1 | 8.3 | -6.0 | 118.1* | -0.5 | 30.3 | 0.4
O=S1(=O)CC(N2CCN(CCO)CC2)CN1CCc1ccccc1 (stereo unspecified) | . | -11.2 | . | . | 6.3 | .
COc1cccc2cc(-c3cn4cccc(C)c4n3)c(=O)oc12 | 2.6 | 4.7 | 36.0 | -22.2 | -362.7 | -65.2
Cc1[nH]c2ccccc2c1/C=N/Nc1nc2ccccc2[nH]1 | -4.9 | 24.3 | 143.3* | -13.4 | -160.0 | -23.7
O=C(NCC(c1ccco1)N1CCCCC1)c1ccc(COc2ccc(Cl)cc2)cc1 (stereo unspecified) | . | 17.7 | . | . | 10.8 | .
COc1cc2c(cc1OC)CN(c1ccc(F)cc1[N+](=O)[O-])CC2 | -6.1 | 5.6 | 59.1* | -1.9 | -86.5 | 0.8
CCCNC(=O)C1(C)CCN(C(=O)c2ccc3c(c2)CCO3)C1 (stereo unspecified) | . | -14.6 | . | . | 13.6 | .
O=C(CCC(=O)Nc1ccc(F)cc1)N/N=C/c1c[nH]c2ccccc12 | 0.2 | 4.0 | 50.3* | -1.3 | 6.0 | -14.1
